PubChem BioAssay AID624260 (Broad Institute, 2012)
The whole screen tested about 44,000 compounds, of which about 30 (0.07%) were called active. Roughly 1% stayed inconclusive and do not appear here. Rule as the data show it: active = inhibition above about 54% (passing the limit was not always enough); inconclusive = no clear call, values can overlap the other calls. The full list was thinned out, with actives kept by preference.

Molecular target: Histone-lysine N-methyltransferase NSD2 (Homo sapiens) (UniProt O96028)
Sequence (O96028 whole entry, looked up): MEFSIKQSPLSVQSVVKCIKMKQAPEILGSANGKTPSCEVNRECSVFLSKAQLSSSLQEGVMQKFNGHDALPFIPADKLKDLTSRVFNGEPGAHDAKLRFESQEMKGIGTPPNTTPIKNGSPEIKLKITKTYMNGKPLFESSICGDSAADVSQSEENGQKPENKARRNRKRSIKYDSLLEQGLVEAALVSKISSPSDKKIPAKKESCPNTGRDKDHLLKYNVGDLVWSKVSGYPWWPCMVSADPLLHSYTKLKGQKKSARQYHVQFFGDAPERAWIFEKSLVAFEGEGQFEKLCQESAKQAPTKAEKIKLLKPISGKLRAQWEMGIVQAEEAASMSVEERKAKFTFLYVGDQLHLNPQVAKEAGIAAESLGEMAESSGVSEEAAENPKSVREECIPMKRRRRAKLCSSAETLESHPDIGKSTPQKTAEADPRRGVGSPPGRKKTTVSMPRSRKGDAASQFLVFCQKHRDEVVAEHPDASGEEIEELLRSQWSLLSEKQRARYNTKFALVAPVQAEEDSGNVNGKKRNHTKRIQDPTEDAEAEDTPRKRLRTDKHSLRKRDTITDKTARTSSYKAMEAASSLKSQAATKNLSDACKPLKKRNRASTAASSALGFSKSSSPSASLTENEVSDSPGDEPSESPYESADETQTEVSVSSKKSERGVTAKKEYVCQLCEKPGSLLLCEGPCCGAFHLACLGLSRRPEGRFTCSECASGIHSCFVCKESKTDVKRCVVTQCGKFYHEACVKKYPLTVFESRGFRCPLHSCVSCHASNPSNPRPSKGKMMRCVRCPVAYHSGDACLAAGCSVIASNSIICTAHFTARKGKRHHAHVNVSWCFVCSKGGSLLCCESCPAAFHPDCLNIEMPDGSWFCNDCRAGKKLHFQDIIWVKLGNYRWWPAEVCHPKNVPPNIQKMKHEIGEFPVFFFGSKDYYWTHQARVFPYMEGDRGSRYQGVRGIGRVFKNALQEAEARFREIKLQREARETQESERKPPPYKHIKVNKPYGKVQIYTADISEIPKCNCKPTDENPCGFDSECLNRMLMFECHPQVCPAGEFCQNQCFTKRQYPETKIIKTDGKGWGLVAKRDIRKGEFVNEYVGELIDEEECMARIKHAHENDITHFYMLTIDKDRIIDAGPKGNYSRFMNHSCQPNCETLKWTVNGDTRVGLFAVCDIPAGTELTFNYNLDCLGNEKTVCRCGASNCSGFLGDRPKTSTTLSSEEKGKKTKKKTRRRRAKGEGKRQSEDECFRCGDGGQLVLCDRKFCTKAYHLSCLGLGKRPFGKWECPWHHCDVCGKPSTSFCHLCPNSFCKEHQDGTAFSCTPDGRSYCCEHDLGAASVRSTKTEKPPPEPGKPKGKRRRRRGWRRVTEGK
Assay: NSD2 histone methyltransferase activity blockers – biochemical, plate reader, single point, primary screen (AID 624260);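 also: inhibitors reduce the monomethyl H3K36 fluorescence signal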
Settings: NSD2-SET H3K36me1 DELFIA fluorescence, at 12.5 µM, active compounds read high

SMILES	inhibition
COc1ccc(C#Cc2cnc3c(c2)C(=O)N([C@H](C)CO)C[C@H](C)[C@H](CN(C)C(=O)CC2CC2)O3)cc1	-0.614% (inactive)
CCCNC(=O)C[C@H]1C[C@@H]2c3cc(NC(=O)COC)ccc3O[C@@H]2[C@@H](CO)O1	3.25% (inactive)
COCC#Cc1ccc2c(c1)O[C@H](CN(C)C(=O)CC1CC1)[C@@H](C)CN([C@@H](C)CO)S2(=O)=O	8.01% (inactive)
C/C=C/c1cnc2c(c1)C(=O)N([C@@H](C)CO)C[C@@H](C)[C@H](CN(C)C(=O)c1cnccn1)O2	0.45% (inactive)
C[C@@H]1CN([C@@H](C)CO)C(=O)c2cccc(N(C)C)c2O[C@@H]1CN(C)S(=O)(=O)c1ccccc1	2.66% (inactive)
C[C@@H]1CN([C@@H](C)CO)C(=O)c2cc(C#CC3CCCCC3)cnc2O[C@H]1CN(C)C(=O)Cc1ccccn1	-1.35% (inactive)
O=C(C[C@H]1C[C@H]2c3cc(NC(=O)Nc4ccc(F)cc4)ccc3O[C@H]2[C@@H](CO)O1)NCC1CC1	2.39% (inactive)
COc1ccc(NC(=O)N(C)C[C@H]2OCc3ccccc3-c3ccccc3C(=O)N([C@H](C)CO)C[C@@H]2C)cc1	-1.37% (inactive)
C[C@@H]1CN([C@@H](C)CO)C(=O)Cc2cc(NC(=O)C3CC3)ccc2O[C@H]1CN(C)C(=O)NC1CCCCC1	4.29% (inactive)
C[C@@H]1CCCCO[C@H](CN(C)C(=O)Cc2ccccc2)[C@H](C)CN([C@@H](C)CO)C(=O)c2cc(NS(=O)(=O)c3ccc(F)cc3)ccc2O1	6.79% (inactive)
C[C@H](CO)N1C[C@H](C)[C@@H](CN(C)CC2CC2)Oc2ccc(NC(=O)CCCN(C)C)cc2CC1=O	3.07% (inactive)
CNC[C@H]1Oc2cc(C#CCOC)ccc2S(=O)(=O)N([C@@H](C)CO)C[C@H]1C	-0.881% (inactive)
COc1cccc(-c2cnc3c(c2)C(=O)N([C@@H](C)CO)C[C@@H](C)[C@H](CN(C)C(=O)CN(C)C)O3)c1	8.01% (inactive)
C[C@@H]1CN([C@@H](C)CO)S(=O)(=O)c2ccc(C#Cc3ccccc3F)cc2O[C@H]1CN(C)C(=O)c1ccc2c(c1)OCO2	-0.635% (inactive)
COCC(=O)N(C)C[C@H]1Oc2ncc(-c3ccc(C)cc3)cc2C(=O)N([C@@H](C)CO)C[C@@H]1C	25.2% (inactive)
CC(C)NC(=O)N(C)C[C@@H]1Oc2ncc(C#Cc3ccncc3)cc2C(=O)N([C@@H](C)CO)C[C@@H]1C	4.8% (inactive)
Cc1ccccc1S(=O)(=O)N(C)C[C@@H]1OCc2ccccc2-c2c(n(C)c3ccccc23)C(=O)N([C@H](C)CO)C[C@H]1C	-9.38% (inactive)
Cc1ccccc1-c1ccc2c(c1)O[C@@H](CN(C)Cc1ccc(C(=O)O)cc1)[C@H](C)CN([C@H](C)CO)S2(=O)=O	-1.98% (inactive)
C[C@H](CO)N1C[C@H](C)[C@@H](CN(C)S(=O)(=O)c2cccc(F)c2)Oc2cc(C#CCN(C)C)ccc2S1(=O)=O	0.824% (inactive)
COc1ccc(CN(C)C[C@H]2OCCCC[C@H](C)Oc3ccc(NS(=O)(=O)c4ccc(C)cc4)cc3C(=O)N([C@@H](C)CO)C[C@H]2C)cc1	2.76% (inactive)
CCC(=O)N(C)C[C@H]1Oc2cc(C#CCOC)ccc2S(=O)(=O)N([C@H](C)CO)C[C@H]1C	-1.1% (inactive)
CC(/C=C/C(=O)NO)=C\c1ccccc1OCc1ccc(COc2ccc3ccncc3c2)cc1	-5.12% (inactive)
COCC(=O)Nc1ccc2c(c1)[C@H]1C[C@H](CC(=O)NCc3ccccn3)O[C@H](CO)[C@H]1O2	2.78% (inactive)
CCC(=O)N(C)C[C@H]1Oc2cc(/C=C/c3ccccc3)ccc2S(=O)(=O)N([C@H](C)CO)C[C@@H]1C	2.05% (inactive)
O=C(C[C@H]1CC[C@H](NC(=O)Nc2ccc(C(F)(F)F)cc2)[C@H](CO)O1)NCCN1CCCC1	-1.99% (inactive)

SMILES	inhibition
COC(=O)C[C@H]1C=C[C@H](NC(=O)Nc2ccc(C(F)(F)F)cc2)[C@@H](CO)O1	-4.85% (inactive)
CCCC#Cc1cnc2c(c1)C(=O)N([C@H](C)CO)C[C@H](C)[C@@H](CN(C)S(=O)(=O)c1ccccc1)O2	8.48% (inactive)
COc1cc(/C=N/NC(=O)c2ccc(C(=O)NO)cc2)ccc1O	-2.52% (inactive)
CCC(=O)N(C)C[C@@H]1Oc2cc(-c3ccccc3OC)ccc2S(=O)(=O)N([C@H](C)CO)C[C@H]1C	-2.36% (inactive)
C[C@H]1CN([C@@H](C)CO)S(=O)(=O)c2ccc(Br)cc2O[C@H]1CN(C)C(=O)C1CC1	6.22% (inactive)
CCCNC(=O)C[C@H]1C[C@@H]2c3cc(NC(=O)C4CCOCC4)ccc3O[C@@H]2[C@@H](CO)O1	11% (inactive)
C[C@H]1CN([C@@H](C)CO)S(=O)(=O)c2ccc(C3=CCCC3)cc2O[C@H]1CN(C)C(=O)Cc1ccncc1	-1.21% (inactive)
C[C@@H]1CN([C@@H](C)CO)C(=O)c2cc(C3=CCCC3)cnc2O[C@@H]1CN(C)C(=O)Cc1ccncc1	-7.1% (inactive)
C[C@@H]1CN([C@@H](C)CO)S(=O)(=O)c2ccc(C#C[C@@H](C)O)cc2O[C@@H]1CN(C)CC1CC1	4.62% (inactive)
C[C@@H]1CN([C@H](C)CO)C(=O)c2cc(NS(=O)(=O)c3cn(C)cn3)ccc2O[C@@H](C)CCCCO[C@@H]1CN(C)C(=O)CCC(F)(F)F	-0.203% (inactive)
CCC(=O)N(C)C[C@H]1Oc2cc(-c3ccc(C)cc3)ccc2S(=O)(=O)N([C@@H](C)CO)C[C@H]1C	-0.743% (inactive)
C[C@@H]1CN([C@@H](C)CO)S(=O)(=O)c2ccc(-c3cccc(C(=O)N(C)C)c3)cc2O[C@@H]1CN(C)C	1.16% (inactive)
CNC[C@H]1Oc2cc(-c3ccc(C(=O)N(C)C)cc3)ccc2S(=O)(=O)N([C@@H](C)CO)C[C@@H]1C	2.38% (inactive)
CCCNC(=O)N(C)C[C@H]1Oc2ncc(C#CC(C)C)cc2C(=O)N([C@@H](C)CO)C[C@@H]1C	-3.03% (inactive)
C[C@H](CO)N1C[C@H](C)[C@@H](CN(C)C)Oc2cc(C#Cc3ccccc3)ccc2S1(=O)=O	-6.31% (inactive)
COc1ccccc1S(=O)(=O)N(C)C[C@H]1Oc2cc(C#CCC3CCCC3)ccc2S(=O)(=O)N([C@@H](C)CO)C[C@H]1C	-4.13% (inactive)
C[C@@H]1CN([C@H](C)CO)S(=O)(=O)c2ccc(/C=C/c3ccccc3)cc2O[C@@H]1CN(C)Cc1ccccc1	9.82% (inactive)
Cc1noc(C)c1S(=O)(=O)Nc1ccc2c(c1)C(=O)N([C@H](C)CO)C[C@@H](C)[C@@H](CN(C)S(=O)(=O)c1ccc(Cl)cc1)O2	-1.25% (inactive)
C[C@@H]1CN([C@H](C)CO)C(=O)c2cc(C3=CCCCC3)cnc2O[C@@H]1CN(C)C(=O)c1ccc2c(c1)OCO2	-0.482% (inactive)
C[C@@H]1CN([C@@H](C)CO)S(=O)(=O)c2ccc(Br)cc2O[C@H]1CN(C)S(=O)(=O)c1ccccc1	0.606% (inactive)
CC(=O)N(C)C[C@H]1Oc2cc(C#Cc3ccccc3F)ccc2S(=O)(=O)N([C@@H](C)CO)C[C@H]1C	-2.4% (inactive)
C[C@H](CO)N1C[C@H](C)[C@@H](CN(C)Cc2ccccn2)Oc2ncc(-c3cccc(F)c3)cc2C1=O	2.22% (inactive)
C[C@@H]1CN([C@H](C)CO)C(=O)c2cc(C#CCN(C)C)cnc2O[C@@H]1CN(C)C(=O)Cc1cccnc1	-1.47% (inactive)
C[C@@H]1CN([C@H](C)CO)C(=O)Cc2cc(NC(=O)Nc3cccc4ccccc34)ccc2O[C@H]1CN(C)C(=O)Nc1ccc2c(c1)OCO2	-7.81% (inactive)
Cc1ccc(-c2ccc3c(c2)O[C@H](CN(C)C(=O)Nc2ccccc2)[C@@H](C)CN([C@@H](C)CO)S3(=O)=O)cc1	-6.18% (inactive)
